The results in this text go back to PubChem BioAssay AID2023 (NMMLSC, 2009).

Out of some 320,000 compounds screened, about 1,100 (0.34%) were called active. The list comes from a sample in which actives are over-represented; it also holds similar structures and randomly drawn compounds. Unmarked numbers belong to inactive results.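 The calls were made as follows: active = GFP response vs DMSO above a set limit, about the screen mean plus 3 SD (cut at about 150% in these data); inconclusive = under 70 cell events counted for the yeast strain; inactive = the rest.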

A short description of the test: modulators of LAP4-GFP expression in yeast, primary screen, S. cerevisiae, multiplex flow cytometry, MLPCN library (AID 2023). Particulars: 3 h, at 10 µM, hits give high values, median GFP as percent of DMSO wells. A general note: Flow cytometry measures light scatter and fluorescence of single cells or particles in a stream.
`COc1ccccc1CNC(=O)CN1CCC(n2cnc3cc(F)ccc32)CC1`: the GFP response vs DMSO is 97.5%.
In the case of `COc1ccc(C2(c3ccc(OC)cc3)NC(=O)N(CC(=O)Nc3cc(C)on3)C2=O)cc1`, the GFP response vs DMSO was 92.2%.
For `CCN1/C(=C/c2ccc3ccc(C)cc3[n+]2CC)Sc2ccccc21`, the GFP response vs DMSO was 319% [may fluoresce green] (active).
Take `CC(C)c1ccc(NC(=O)C2CCCN(S(=O)(=O)c3cccnc3)C2)cc1` (stereo unspecified): the GFP response vs DMSO was 94.4%.
As to `O=C(/C=C/Sc1ncn[nH]1)c1ccc(Cl)cc1`, the GFP response vs DMSO was 219% (active).
For the compound `O=C(CCC(=O)OCc1cccc(C(=O)Oc2ccccc2)c1)Nc1cccc2ccccc12`, the GFP response vs DMSO was 104%.
Consider `C[n+]1ccc(/C=C/c2c[nH]c3ccccc23)cc1`, for which the GFP response vs DMSO is 214% (active).
Under `CCCCC(=O)Nc1ccc2c(c1)C(=O)NC2=O` stands 107%; under `Cc1ccc(NC(=O)Cn2c(=O)n(CCC(=O)NC3CCN(Cc4ccccc4)CC3)c(=O)c3ccccc32)cc1`, 94.3%.
Turning to `COc1ccc(CN2CN(C3CCCC3)CSC2=S)cc1`, the GFP response vs DMSO was 98.2%.
Take `COc1ccc(NC(=O)C2C3C=CC(C3)C2C(=O)NCc2ccccn2)c(OC)c1` (stereo unspecified): the GFP response vs DMSO was 92.5%.
On to `COc1ccc(-c2nn(-c3ccccc3)cc2/C=N/Nc2ccccn2)cc1OC`, for which the GFP response vs DMSO is 96.4%.
Turning to `CN(c1ccccc1)c1ccc(/C=c2\s/c(=C(/C#N)C(=O)C(C)(C)C)n(Cc3ccco3)c2=O)cc1`, the GFP response vs DMSO was 377% (active).
As to `Cc1cccc(NC(=S)N2CCCC(c3nc4ccccc4[nH]3)C2)c1` (stereo unspecified), the GFP response vs DMSO is 93.9%.
`O=C(Nc1ccon1)c1nc[nH]c1C(=O)NCc1ccccc1`: the GFP response vs DMSO was 94.7%.
Under `Oc1ccc2ccccc2c1N=Nc1nccs1` stands 165% (active); under `Cc1ccn(-c2cccc(-n3ccc(C)n3)n2)n1`, 100%.
For `Cc1cccc(C)c1NC(=O)CN(C)C(=O)CCC(=O)c1ccccc1` the value was 104%; for `Cc1cc(NC(=O)CN2C(=O)NC(CCc3ccccc3)C2=O)no1` (stereo unspecified), 92.5%; for `O=C(Nc1cccc(Cl)c1Cl)c1ccccc1NC(=O)C1CC=CCC1C(=O)O` (stereo unspecified), 67.7%.
Turning to `Cc1ccc(S(=O)(=O)N2CCC(C)CC2)cc1C(=O)NCc1ccccn1`, the GFP response vs DMSO was 99.2%.
Turning to `Cc1ccc(S(=O)(=O)N(C)C)cc1NC(=O)c1ccc(-n2cncn2)c([N+](=O)[O-])c1`, the GFP response vs DMSO is 98%.
In the case of `COc1cccc(C(=O)c2cc3ccc(O)cc3oc2=O)c1`, the GFP response vs DMSO is 121%.
Under `O=C(COC(=O)c1ccccc1Br)Nc1nnc(-c2ccccc2)o1` stands 115%.
Under `COc1ccc(C(=O)NC(=S)NNC(=O)CCc2ccccc2)cc1` stands 195% (active); under `CC(=O)NCCC(=O)Nc1cc(S(=O)(=O)N2CCCCC2)ccc1Oc1cccc(C)c1`, 87.1%; under `Cc1ccc(Oc2nc(-c3ccccn3)nc3ccccc23)cc1`, 151% (active).
For `Cc1cccc([C@@H]2[C@@H]3C(=O)N(Cc4ccccc4)C(=O)[C@@H]3[C@]3(C)C(=O)N(c4ccc(Br)cc4)C(=O)N23)c1` the value was 98.8%.
Turning to `CCOC(=O)c1ccccc1NC(=S)N1CCC(C(N)=O)CC1`, the GFP response vs DMSO is 111%.
Consider `CCN1/C(=C\c2ccc3ccccc3[n+]2CC)Sc2cc(C)ccc21`, for which the GFP response vs DMSO was 501% [may fluoresce green] (active).
As to `CCC(=C/c1sc2ccc3ccccc3c2[n+]1C)/C=C1\Sc2ccc3ccccc3c2N1C`, the GFP response vs DMSO is 283% (active).
With `CN1CCCc2cc(C#N)c(=O)[nH]c21`, the GFP response vs DMSO is 105%.
As to `O=c1[nH]c2ccccc2n2c(-c3ccccc3)nnc12`, the GFP response vs DMSO was 87.9%.
For `O=C(C1CCCO1)N1CCN(C(=S)Nc2cccc(Cl)c2)CC1` (stereo unspecified) the value was 95.7%; for `O=C(NC1CCCC1)C(=O)c1c[nH]c2ccccc12`, 100%.
As for `CCS(=O)(=O)c1cc([N+](=O)[O-])c(Sc2ccccc2N)s1`, the GFP response vs DMSO is 100%.
For the compound `Nn1c(Cc2cccc3ccccc23)nnc1SCC(=O)N1CC(=O)Nc2ccccc21`, the GFP response vs DMSO was 99.1%.
With `O=C(CN1CCCSc2ccccc21)N1CCN(S(=O)(=O)c2cccc(F)c2)CC1`, the GFP response vs DMSO is 110%.
As to `CCCCNc1c(-c2ccc(OC)c(Sc3ccc(OC)cc3)c2)nc2ccc(Cl)cn12`, the GFP response vs DMSO was 141%.
Turning to `CCc1ccc(S(=O)(=O)N/N=C\c2ccc([N+](=O)[O-])o2)cc1`, the GFP response vs DMSO was 87.6%.
For `S=C1SCN(CCN2CCOCC2)CN1Cc1ccccc1` the value was 111%; for `CCCCNc1c(-c2cccc(Sc3ccc(OC)cc3)c2)nc2ccccn12`, 151% (active).
Under `O=C(NCCc1csc(-c2ccccc2)n1)c1ccccc1F` stands 120%; under `COc1cc(/C=C/C(=O)O)cc(S(=O)(=O)Nc2ccccc2C(=O)NCCc2ccccc2)c1OC`, 96%.
For `FC(F)(F)c1cnc(Oc2ccccc2-c2nnc(-c3ccc(Cl)cc3)o2)c(Cl)c1` the value was 96.3%; for `Cc1cc(O)c(C(=O)/C=C/c2c(F)c(F)c(F)c(F)c2F)c(=O)o1`, 152% (active); for `Cc1noc(C)c1S(=O)(=O)N(C)Cc1ccccc1`, 91.9%.
On to `CCOC(=O)N1CCN(C(=O)c2cn(C)c3ccc(S(=O)(=O)N(CC)CC)cc3c2=O)CC1`, for which the GFP response vs DMSO is 102%.
Take `Cc1ccc2nc(C)cc(N/N=C/c3ccc(F)cc3)c2c1`: the GFP response vs DMSO was 103%.
`CNS(=O)(=O)c1cccc(C(=O)OCCCC(=O)c2ccccc2)c1`: the GFP response vs DMSO is 100%.
Regarding `O=C(COC(=O)c1cccnc1Cl)NC12CC3CC(CC(C3)C1)C2`, the GFP response vs DMSO is 104%.
